Rows were chosen to be rich in hits. Some 1.4% of all compounds tested hit in one or more screens of this group.
PINK1 modulator = modulators of PINK1 expression; PINK1 immunofluorescence, high-content cytometry, 24 h; Potency, µM (doses to about 76.6 µM), for inactives: at the top dose activation (PINK1 increase), most hits filed as activators; 0.2% of 410,000 active; AID 624263; active = well fitted activation curve with a large enough effect; inconclusive = small, poorly fitted or top-dose-only effect; cell line not stated here; also: potency is read from the fitted curve at half-maximal effect; % of control where 0% means no effect; nearly all actives have a fitted effect of over 65% in size
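Compound titrations (5 concentrations, 24 h) on a stable cell line; DMSO and CCCP controls. Endpoint: fixed-cell PINK1 immunofluorescence with mitochondrial, cell and nuclear markers, scanned by microplate cytometer.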
CCT modulator = changes cytosolic chaperonin activity. 0.3% of 360,000 active. AID 651819. activity change, % (no concentration beside the values), hits read low. purified chaperonin ATPase assay, HTRF ADP detection, 30 min; in the data active = activity change below about -30%; also: % is scaled to controls: 0 for no effect and ±100 for the full control effect
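First, chaperonin was dispensed at 40 nM or 20 nM final depending on batch activity. Next, compounds were pinned at 76 uM and ATP added at 10 uM. After 30 min at 37 °C, ADP detection reagents ran 30 min at ambient temperature.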
p53 reactivation = re-activators of mutant p53; H1299 p53-A138V BP100-luciferase reporter, luminescence, 24 h; Potency, µM (titrated, usually from 92.2 µM), for the others: at the highest dose activity change, positive = activation, most hits filed as activators; 0.063% of 320,000 active; also: potency is read from the fitted curve at half-maximal effect; % of control where 0% means no effect; nearly all actives have a fitted effect of over 45% in size
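H1299 (p53-null), stable ts p53-A138V + BP100-Luc; 1000 cells/well, Opti-MEM/10% FBS; cpd 4 pt, 1:5; 24 h, 37 deg C, 5% CO2; detection reagent 10 min RT; luminescence.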
Mm-Cpn inhibitor = inhibitors of Methanococcus maripaludis chaperonin TRiC (MmCpn); Potency, µM (doses to about 76.9 µM), without a hit: top-dose activity, negative = inhibition, hits mostly inhibitors; purified Mm-Cpn ATPase, ADP Transcreener TR-FRET; 0.031% of 330,000 active; AID 504842; also: potency is read from the fitted curve at half-maximal effect; % is scaled to controls: 0 for no effect and ±100 for the full control effect; nearly all actives have a fitted effect of over 80% in size
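ATPase turnover read by TR-FRET ADP competition (Eu cryptate antibody/ADP-d2, 665/590 nm): 10uM ATP final, 25nM Mm-CPN final, 30 min 37degC after 10-min compound preincubation, pH 7.4 Tris/KCl/MgCl2/DTT buffer.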
12-LOX inh = inhibitors of human 12S-lipoxygenase ALOX12. P18054. purified 12hLO, xylenol orange hydroperoxide absorbance. Potency, µM (doses to about 108 µM), for the others: top-dose activity change, negative = inhibition, actives largely listed as inhibitors. 1.1% of 580,000 active. AID 1671190; also: potency is read from the fitted curve at half-maximal effect; % is scaled to controls: 0 for no effect and ±100 for the full control effect
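Hydroperoxide product was detected by ferrous iron/xylenol orange as the 573 to 405 nm absorbance ratio. Arachidonic acid at 40 uM (final) was turned over for 30 min at room temperature by 150 nM human 12hLO, pH 7.0 Hepes buffer, after 15 min compound preincubation.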
ASM inhibitor = human S-ASM enzyme inhibition. P17405. placental ASM, HMU-PC fluorogenic substrate, 60 min. Potency, µM (titrated, usually from 57.5 µM), for the others: at the top dose activity change, negative = inhibition, actives largely listed as inhibitors. 0.006% of 340,000 active. AID 504937; also: potency is read from the fitted curve at half-maximal effect
Target sequence (P17405 47-631 limits assumed): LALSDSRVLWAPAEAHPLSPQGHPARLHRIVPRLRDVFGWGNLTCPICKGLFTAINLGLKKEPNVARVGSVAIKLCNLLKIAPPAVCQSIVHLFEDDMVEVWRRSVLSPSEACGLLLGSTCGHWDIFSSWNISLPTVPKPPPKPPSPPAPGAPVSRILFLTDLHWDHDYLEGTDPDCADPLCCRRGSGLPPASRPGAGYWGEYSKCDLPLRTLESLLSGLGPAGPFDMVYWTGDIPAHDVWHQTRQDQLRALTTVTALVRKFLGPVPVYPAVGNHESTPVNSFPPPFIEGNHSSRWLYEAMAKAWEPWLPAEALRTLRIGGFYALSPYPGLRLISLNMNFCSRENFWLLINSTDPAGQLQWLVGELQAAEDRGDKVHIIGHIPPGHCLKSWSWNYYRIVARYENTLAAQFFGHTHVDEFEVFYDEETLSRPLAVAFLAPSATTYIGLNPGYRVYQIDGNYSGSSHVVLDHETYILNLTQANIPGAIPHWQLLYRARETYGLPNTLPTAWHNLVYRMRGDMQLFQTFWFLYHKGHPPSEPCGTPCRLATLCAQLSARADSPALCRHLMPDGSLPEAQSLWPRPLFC
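Human placenta-derived ASM preincubated with compound 10 min at room temperature, then reacted with 9 uM (final) fluorogenic HMU-PC substrate for 60 min at 37 C. Stop solution raises pH to 10; fluorescence read at Ex 386/Em 447 nm.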
Starred values were filed as active, the others as inactive; u = inconclusive; x = no result shown; ! = a repeat was not active; [ ] = dose if it differs, or a comment. Unless noted, calls follow the shape of the dose curve; as a rule, active = well fitted curve in the direction sought with a large enough effect; inconclusive = small, poorly fitted or top-dose-only effect, or another doubt; inactive = no such curve, though single readings can be large; an effect the other way counts as inactive or inconclusive.

SMILES | PINK1 modulator | CCT modulator | p53 reactivation | Mm-Cpn inhibitor | 12-LOX inh | ASM inhibitor
Cc1cc2c(c(=O)n1CCN(C)C)C(c1ccc(Cl)cc1Cl)C(C#N)=C(N)O2 (configuration not stated) | x | x | x | x | 56µM* | x
Cc1cc(C2=NNC(=NC3CC3)SC2)c(C)n1-c1ccccc1 | 40µM* | -2 | -26% | 2% | -5% | -1%
Cc1ccc(C(=O)/C=C/c2ccc(-c3ccc(C)cc3)o2)cc1 | 17% | 2 | 2% | -2% | u | 7%
COC(=O)C1=C(C)N(Cc2ccc(Br)cc2)C(=S)NC1c1cccc(Br)c1 (configuration not stated) | x | x | x | x | 40µM* | x
CC(=O)N1CCc2cc(S(=O)(=O)CCC(=O)N3CCC(CCOc4ccccc4)C3)ccc21 (configuration not stated) | x | x | x | x | -1% | x
S=c1[nH]nc(-c2cc3ccccc3o2)n1Cc1ccccc1 | -2% | -14 | 20% | -14% | 45µM* | 37%
CC(=O)n1cc(C2CC(=O)OC3=C2CC(=O)C(C)(C)C3)c2ccccc21 (configuration not stated) | 0% | -106* | x | x | u | x
Cn1c(-c2ccc(-c3ccccc3)cc2)c[nH]c1=S | -1% | -1 | 26% | -3% | 40µM* | 20%
CC(=O)N1CCC(NC(=O)Cc2nc(-c3ccccc3)oc2C)CC1 | x | x | x | x | 1% | x
C=CC(=O)N1C/C(=C/c2ccc(F)cc2)C(=O)/C(=C\c2ccc(F)cc2)C1 | -1% | 1 | x | x | 7.9µM* | -13%
COc1cc(CN2CCN(Cc3ccccc3C)CC2)cc(OC)c1O | x | x | x | x | 1µM* | x
Cc1ccc(NC(=S)NC2CCSc3ccccc32)cc1C (configuration not stated) | u | 0 | -26% | 0% | 45µM* | -6%
Cn1cc(C(=O)Nc2ccc(Cl)cc2)c(C(F)(F)F)n1 | 3% | 0 | 5% | 1% | -9% | -1%
Cc1ccc(C(=O)/C=C/c2ccc(-c3cc(Cl)ccc3Cl)o2)cc1 | x | x | x | x | 5µM* | x
NC(=O)CCC[C@H]1NC[C@@H]2C[C@H]1CN(Cc1ccccc1)C2 | x | x | x | x | 13% | x
O=C(O)c1csc(-c2cccc(Cl)c2)n1 | 1% | 0 | -1% | -5% | -21% | 1%
O=C(Nc1ccccc1)c1cc2cc(Br)ccc2oc1=O | x | x | x | x | -4% | x
O=S(=O)(NCCN1CCOCC1)c1ccc(Cl)c(Cl)c1 | 0% | 1 | 1% | 0% | -4% | -2%
O=C(NC1CCCC1)C1CCC(Cn2cnnn2)CC1 (configuration not stated) | x | x | x | x | 48% | x
Cc1ccccc1NC(=S)NCCC(c1ccccc1)c1ccccc1 | 20% | -8 | 2% | 0% | 32µM* | -1%
CC(C)CCN1CCN(Cc2cc(F)ccc2-n2cccn2)CC1CCO (configuration not stated) | -1% | 1 | 13% | -1% | 16% | 0%
CCOc1ccc(NC(=S)Nc2cc(C)[nH]n2)cc1 | 1% | -10 | 5% | 1% | 40µM* | -1%
CC(Oc1ccc(Br)cc1)c1nc2c3ccccc3nc(=S)n2[nH]1 (configuration not stated) | 5% | 0 | -4% | 2% | 3.5µM* | -16%
COC(=O)c1sccc1NC(=O)CC1(C(=O)O)CCCC1 | x | x | x | x | -34% | x
CCCCCC1CCC(c2ccc(C(=O)CCN(C)C)cc2)CC1 (configuration not stated) | x | x | x | x | 7.9µM* | x
NC(=O)c1nn(CC(O)COc2ccc3ccccc3c2)c(=O)c2ccccc12 (configuration not stated) | x | x | x | x | -13% | x

Compound activity: PubChem BioAssay, National Center for Advancing Translational Sciences (NCATS)
